The values that follow come from PubChem BioAssay (EPA / NIEHS).

Records with an inconclusive call do not appear. Active and inactive are the calls of the source. How the source made its calls, unless noted: active means hit-call score of the fitted dose curve at least 0.9, where 1 is the maximum; inactive means score below 0.9.

Assay [1] can be described thus: CCTE_Simmons_MITO_max_resp_rate: CCTE's HepG2 Seahorse XF Respirometric Screening Assay at Maximal Respiratory State [uncoupled], Simmons Lab (AID 2284002). As to conditions: actives raise or lower the signal. The essentials: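 Uncoupled (FCCP) respiration of HepG2 cells served as the endpoint, with measurements at 6-minute intervals across a 72-minute run and compounds dosed at 7 concentrations up to 100 uM final.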

The nature of assay [2]: CCTE_Simmons_MITO_inhib_resp_rate: CCTE's HepG2 Seahorse XF Respirometric Screening Assay at Inhibited Respiratory State [full ETC block], Simmons Lab (AID 2284006). As to conditions: actives raise or lower the signal. The essentials: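 Test chemicals at seven final concentrations (125 nM–100 uM) in three biological replicates, with DMSO as vehicle. HepG2 oxygen consumption was then tracked on a Seahorse XF96 for 72 min through FCCP and rotenone/antimycin A phases, with the inhibited-phase rate as the endpoint.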

Assay [3] is described as follows: CCTE_Simmons_MITO_viability: CellTiter-Glo Viability Assessment for CCTE's HepG2 Seahorse XF Respirometric Screening Assay [post-hoc], Simmons Lab (AID 2284007; active means hit-call score of the fitted dose curve at least 0.9, where 1 is the maximum). In a few lines: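 Post-hoc viability check on the HepG2 respirometry plates: luciferase-based ATP signal measured once, after 90 min compound exposure spanning 125 nM–100 uM final. Activity was referenced to DMSO as baseline.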

Assay [4] is described as follows: CCTE_Shafer_MEA_acute_spike_number: CCTE's Neural Acute Assay for Total Number of Spikes, Shafer Lab (AID 2284008).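 On AC50: curve fitted for decrease in spike count so AC50 reflects inhibitors.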 The essentials: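 Using an adaptive detector set to 8x rms noise, spikes were counted in 40-min windows before and after compound addition (0.03-40 uM) to rat cortical networks at 37 C; the well-level change from baseline was analysed relative to DMSO.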

Assay [5] is described as follows: CCTE_Shafer_MEA_acute_firing_rate_mean: CCTE's Neural Acute Assay for Mean Firing Rate, Shafer Lab (AID 2284009).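 Further: analyzed for loss of signal so actives lower firing rate relative to DMSO.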 The essentials: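 Rat cortical neuron cultures matured to DIV 13 or 15, equilibrated 20 min at 37 C, then recorded 40 min for baseline. Compound (0.03-40 uM) added and a further 40 min recorded; percent change in mean firing rate calculated per well.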

Assay [6] in a line: CCTE_Harrill_HTTr_Viability_MCF7: CCTE's 6-hour Cell Viability Assessment for the High-Throughput Transcriptomics (HTTr) Platform, in MCF-7 cells cultured in DMEM + 10% fetal bovine serum, Harrill Lab (AID 2284010). The essentials: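 Eight-point concentration series, six-hour exposure. Propidium iodide exclusion imaged to assess membrane integrity as a cytotoxicity readout; bidirectional fitting was done with DMSO as negative control and activity baseline.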

Assay [7] can be described thus: CCTE_Simmons_MITO_basal_resp_rate: CCTE's HepG2 Seahorse XF Respirometric Screening Assay at Basal Respiratory State, Simmons Lab (AID 2284001). The following applies: actives raise or lower the signal. The essentials: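 Basal-phase OCR of HepG2 cells on a Seahorse XF96, analysed by bidirectional fit relative to DMSO vehicle; chemicals at 7 concentrations, 125 nM–100 uM final; three biological replicates; fenpyroximate and 2,4-dinitrophenol positive controls.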

Broadly, the AC50 is the concentration giving half of the maximal activity seen. Turning to `C=CCC1=C(C)[C@@H](OC(=O)[C@@H]2[C@@H](C=C(C)C)C2(C)C)CC1=O`, the concentration at half-maximal activity (AC50) in assay [1] is 47.4 µM (active); in assay [4], 4.06 µM (active); in assay [5], 4.06 µM (active). Further, the outcome in assay [2], in assay [3] and in assay [6] was inactive.

For the compound `CCCCOC(=O)c1ccccc1C(=O)OCCCC`, the outcome in assay [6] was inactive.

In the case of `CC(C)C1(C)N=C(c2nc3ccccc3cc2C(=O)O)NC1=O` (stereo unspecified), the outcome in assay [6] was inactive.

As for `COC(=O)c1ccccc1C(=O)OC`, the result in assay [6] was inactive.

In the case of `CCNc1nc(Cl)nc(NCC)n1`, in assay [6], the outcome was inactive.

On to `COP(N)(=O)SC` (stereo unspecified), for which the result in assay [4], in assay [5] and in assay [6] was inactive.

In the case of `CCOC(=O)C(Cl)Cc1cc(-n2nc(C)n(C(F)F)c2=O)c(F)cc1Cl` (stereo unspecified), in assay [6], the result was inactive.

Take `COC(=O)C=C(C)OP(=O)(OC)OC`: the outcome in assay [6] was inactive.

`COc1cnc(OC)n2nc(NS(=O)(=O)c3c(OCC(F)F)cccc3C(F)(F)F)nc12`: in assay [6], the result was inactive.

`CNC(=S)S`: in assay [6], the result was inactive.

`CCOP(=S)(OCC)SCn1c(=O)oc2cc(Cl)ccc21`: the compound was called inactive in assay [4], in assay [5] and in assay [6].

Take `CCOc1cc(Oc2ccc(C(F)(F)F)cc2Cl)ccc1[N+](=O)[O-]`: the outcome in assay [6] was inactive.

As for `O=C(O)COc1nc(Cl)c(Cl)cc1Cl`, the result in assay [7], in assay [1], in assay [2] and in assay [6] was inactive.

Consider `Fc1ccc(Oc2ccnc3cc(Cl)cc(Cl)c23)cc1`, for which the outcome in assay [4], in assay [5] and in assay [6] was inactive.

Turning to `O=C(O)c1nc(Cl)ccc1Cl`, the call in assay [4], in assay [5] and in assay [6] was inactive.
